Experimental data from PubChem BioAssay (Tox21).
The source made the active and inactive calls. Unless noted, calls come from the whole dose curve; as a rule, active = well fitted curve in the direction sought with a large enough effect in the repeat runs; inconclusive = weak or mixed curves; inactive = no such curve, though single readings can be large; an effect the other way counts as inactive or inconclusive.

Assays:
[1] = qHTS assay for small molecules that induce genotoxicity in human embryonic kidney cells expressing luciferase-tagged ATAD5 (AID 651632); note: nearly all actives have a fitted effect of over 15% in size
Procedure, shortened: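 A rise in luciferase signal from ATAD5-tagged HEK293T cells marks genetic stress. Cells were exposed to compounds for 16 hr at 37C, 5% CO2, then luciferase was quantified after a 30 min room-temperature incubation with Amplite.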

[2] = qHTS assay for small molecule agonists of the p53 signaling pathway - cell viability (AID 651633; calls by dose curve; note: nearly all actives have a fitted effect of over 30% in size; note: potency is the fitted concentration of half-maximal effect)
Procedure, shortened: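 p53RE-bla cells, seeded at 4,000 per well and rested 5 h at 37 C/5% CO2, received compounds in DMSO for 16 h at 37 C. CellTiter-Glo was then added, and luminescence was read after 30 min at room temperature to gauge cytotoxicity.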

[3] = qHTS assay for small molecules that induce genotoxicity in human embryonic kidney cells expressing luciferase-tagged ATAD5 - cell viability (AID 651634; calls by dose curve; note: nearly all actives have a fitted effect of over 25% in size)
Procedure, shortened: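 Cytotoxicity counter-readout: after 15.5 hr compound treatment at 37C, live-cell protease activity in ATAD5-luciferase HEK293T cells measured by CellTiter-Fluor fluorescence, 30 min development at 37C.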

[4] = qHTS assay for small molecule disruptors of the mitochondrial membrane potential - cell viability (AID 720634; calls by dose curve;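 note: human HepG2 liver cancer cells; series mostly up to about 83 µM; nearly all actives have a fitted effect of over 20% in size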)
Procedure, shortened: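 Cytotoxicity was quantified from ATP content by CellTiter-Glo luminescence in the same wells as the MMP dye read-out. HepG2 (2,000 cells/well) were plated overnight and exposed to compounds for 1 hr at 37 C.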

[5] = qHTS assay for small molecule disruptors of the mitochondrial membrane potential (AID 720635); note: potency is the fitted concentration of half-maximal effect
Procedure, shortened: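 HepG2 cells (2,000/well) attached overnight at 37C, then took compound for 1 hr at 37C, 5% CO2. Mito-MPS dye was added for 30 min; fluorescence was read at 490/535 nm (monomers) and 540/590 nm (aggregates).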

[6] = qHTS assay to test for compound auto fluorescence at 535 nm (green) in HepG2 cells (AID 720675)
[7] = qHTS assay to test for compound auto fluorescence at 460 nm (blue) in HEK293 cells (AID 720678)
Procedure, shortened: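 Blue-channel (Ex/Em 405/460 nm) intensity measured in HEK293 cultures after overnight compound exposure at 37C; signal expressed relative to triamterene. Cells plated 2,000 per well in 10% dialyzed FBS medium and allowed 4-5 hr to attach.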

[8] = qHTS assay to test for compound auto fluorescence at 590 nm (red) in HEK293 cells (AID 720679)
Procedure, shortened: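 Red-channel autofluorescence (Ex/Em 540/590 nm; Rose Bengal sodium reference) was measured after overnight 37C, 5% CO2 exposure of attached HEK293 cells, 2,000 per well in medium with 10% dialyzed FBS.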

[9] = qHTS assay to test for compound auto fluorescence at 535 nm (green) in HEK293 cells (AID 720680)
[10] = qHTS assay to test for compound auto fluorescence at 460 nm (blue) in HEK293 cell free culture (AID 720681)
Procedure, shortened: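 Test compounds were pinned into cell-free culture medium (DMEM with 10% FBS) and fluorescence was read directly at Ex/Em 405/460 nm. Signals were expressed as fluorescence equivalents of triamterene, with DMSO vehicle as control.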

[11] = qHTS assay to test for compound auto fluorescence at 535 nm (green) in HEK293 cell free culture (AID 720682)
Procedure, shortened: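 Steps: dispense DMEM/10% FBS into empty wells; pin in compound or DMSO; measure fluorescence at 485/535 nm. Values are fluorescein equivalents.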

[12] = qHTS assay to test for compound auto fluorescence at 590 nm (red) in HEK293 cell free culture (AID 720683)
Procedure, shortened: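 Tox21 10K library compounds were pinned into cell-free DMEM with 10% FBS and fluorescence was read at excitation 540 nm. Activity is expressed as Rose Bengal sodium equivalency.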

[13] = qHTS assay to test for compound auto fluorescence at 590 nm (red) in HepG2 cell free culture (AID 720684)
Procedure, shortened: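 Ex 540 / Em 590 nm read of compound in cell-free MEM (10% FBS). Rose Bengal sodium reference.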

[14] = qHTS assay to test for compound auto fluorescence at 460 nm (blue) in HepG2 cell free culture (AID 720685)
Procedure, shortened: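 Cell-free plates of MEM plus 10% FBS received 23 nL compound or DMSO vehicle; blue-channel (405/460 nm) intensity scored against triamterene as reference fluorophore.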

[15] = qHTS assay to test for compound auto fluorescence at 535 nm (green) in HepG2 cell free culture (AID 720686)
[16] = qHTS assay to test for compound auto fluorescence at 460 nm (blue) in HepG2 cells (AID 720687)
Procedure, shortened: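 Cells (2,000/well in MEM with 10% FBS) attached overnight at 37 C, then were exposed to compound or DMSO for 1 hr at 37 C, 5% CO2. Fluorescence read at Ex/Em 405/460 nm, expressed as triamterene-equivalent signal.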

[17] = qHTS assay to identify small molecule antagonists of the glucocorticoid receptor (GR) signaling pathway - cell viability counter screen (AID 720693); note: nearly all actives have a fitted effect of over 55% in size; note: potency is the fitted concentration of half-maximal effect
[18] = qHTS assay for identifying genotoxic compounds that show differential cytotoxicity against isogenic chicken DT40 cell lines with known DNA damage response pathways - Rad54/Ku70 mutant cell line (AID 743015); note: potency is the fitted concentration of half-maximal effect; nearly all actives have a fitted effect of over 60% in size
[19] = qHTS assay to identify small molecule antagonists of the androgen receptor (AR) signaling pathway - cell viability counter screen (AID 743033; note: nearly all actives have a fitted effect of over 45% in size)
[20] = qHTS assay to identify small molecule antagonists of the androgen receptor (AR) signaling pathway using the MDA cell line - cell viability counter screen (AID 743041; note: nearly all actives have a fitted effect of over 45% in size)
Procedure, shortened: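 In this qHTS counter assay, fluorescence intensity after CellTiter-Fluor addition indicated viability of MDA-kb2 AR-luc cells given compounds and R1881 for 16 h at 37C.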

[21] = qHTS assay to identify small molecule antagonists of the thyroid receptor (TR) signaling pathway - cell viability counter screen (AID 743064); note: nearly all actives have a fitted effect of over 50% in size; note: potency is the fitted concentration of half-maximal effect
Procedure, shortened: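 Plate GH3.TRE-Luc cells; incubate 4 h at 37 °C; add compound, then T3 to 1 nM final; incubate 23.5 h; add CellTiter-Fluor; incubate 30 min at 37 °C, 5% CO2; read fluorescence.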

[22] = qHTS assay to identify small molecule antagonists of the thyroid receptor (TR) signaling pathway (AID 743065); note: potency is the fitted concentration of half-maximal effect; nearly all actives have a fitted effect of over 55% in size
Procedure, shortened: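 GH3.TRE-Luc rat pituitary cells carrying two TR response elements driving luciferase were plated for 4 h, given compound plus 1 nM T3 (final), and incubated 23.5 h at 37 C. ONE-Glo luminescence measured reporter inhibition; CellTiter-Fluor fluorescence tracked cytotoxicity.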

[23] = qHTS assay to identify small molecule antagonists of the estrogen receptor alpha (ER-alpha) signaling pathway - cell viability counter screen (AID 743074; calls by dose curve;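 note: HEK293 cells carrying ER-alpha-UAS-bla reporter stimulated with 17beta-estradiol; potency is the fitted concentration of half-maximal effect; nearly all actives have a fitted effect of over 45% in size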)
[24] = target: Estrogen receptor (Homo sapiens) (UniProt P03372); test: qHTS assay to identify small molecule agonists of the estrogen receptor alpha (ER-alpha) signaling pathway (AID 743075; calls by dose curve;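 note: HEK293 GripTite cells with ER-alpha and UAS-driven beta-lactamase reporter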; note: potency is the fitted concentration of half-maximal effect)
Sequence of Estrogen receptor (Homo sapiens) (P03372 whole entry, looked up): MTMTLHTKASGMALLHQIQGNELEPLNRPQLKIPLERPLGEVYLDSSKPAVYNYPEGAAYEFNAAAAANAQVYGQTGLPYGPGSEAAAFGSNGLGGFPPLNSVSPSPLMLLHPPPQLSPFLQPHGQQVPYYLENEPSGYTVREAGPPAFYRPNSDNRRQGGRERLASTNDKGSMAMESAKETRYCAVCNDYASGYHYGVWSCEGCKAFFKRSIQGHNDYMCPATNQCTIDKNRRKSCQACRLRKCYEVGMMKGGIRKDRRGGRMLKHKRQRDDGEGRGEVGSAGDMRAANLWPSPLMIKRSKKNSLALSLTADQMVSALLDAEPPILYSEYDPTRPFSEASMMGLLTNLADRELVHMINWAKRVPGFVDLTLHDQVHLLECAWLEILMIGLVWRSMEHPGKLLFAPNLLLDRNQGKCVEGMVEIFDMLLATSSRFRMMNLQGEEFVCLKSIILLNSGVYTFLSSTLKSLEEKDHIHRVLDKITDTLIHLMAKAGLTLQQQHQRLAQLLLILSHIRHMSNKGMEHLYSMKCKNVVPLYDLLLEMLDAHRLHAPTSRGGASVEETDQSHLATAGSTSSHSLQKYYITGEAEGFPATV

[25] = target: Estrogen receptor (Homo sapiens) (UniProt P03372); test: qHTS assay to identify small molecule agonists of the estrogen receptor alpha (ER-alpha) signaling pathway using the BG1 cell line (AID 743079); note: nearly all actives have a fitted effect of over 20% in size; note: potency is the fitted concentration of half-maximal effect
[26] = qHTS assay to identify small molecule antagonists of the estrogen receptor alpha (ER-alpha) signaling pathway using the BG1 cell line - cell viability counter screen (AID 743081);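 note: compound given together with 17beta-estradiol as the ER stimulus; series mostly up to about 70 µM; nearly all actives have a fitted effect of over 45% in size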
Aromatase (Homo sapiens) = Aromatase (Homo sapiens) (UniProt P11511); test: qHTS assay to identify aromatase inhibitors (AID 743083); note: series mostly up to about 70 µM; nearly all actives have a fitted effect of over 55% in size
Sequence of Aromatase (Homo sapiens) (P11511 whole entry, looked up): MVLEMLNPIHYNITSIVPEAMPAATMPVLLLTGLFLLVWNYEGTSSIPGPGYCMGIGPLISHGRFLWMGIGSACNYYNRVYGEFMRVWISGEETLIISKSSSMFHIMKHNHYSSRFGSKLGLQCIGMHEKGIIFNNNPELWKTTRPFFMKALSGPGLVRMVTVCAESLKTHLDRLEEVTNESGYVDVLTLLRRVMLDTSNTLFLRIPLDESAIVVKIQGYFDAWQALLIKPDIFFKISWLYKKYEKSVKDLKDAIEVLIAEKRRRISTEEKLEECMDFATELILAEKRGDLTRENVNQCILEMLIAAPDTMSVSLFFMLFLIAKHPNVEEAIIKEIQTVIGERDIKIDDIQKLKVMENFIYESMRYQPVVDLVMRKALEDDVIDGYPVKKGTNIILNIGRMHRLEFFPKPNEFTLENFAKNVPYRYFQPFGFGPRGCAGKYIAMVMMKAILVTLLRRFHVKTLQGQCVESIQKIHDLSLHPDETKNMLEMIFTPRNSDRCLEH

[27] = qHTS assay to identify aromatase inhibitors - cell viability counter screen (AID 743084);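 note: cells stimulated with testosterone during compound exposure; nearly all actives have a fitted effect of over 55% in size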
[28] = target: Aryl hydrocarbon receptor (Homo sapiens) (UniProt P35869); test: qHTS assay to identify small molecule that activate the aryl hydrocarbon receptor (AhR) signaling pathway (AID 743085);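 note: HG2L7.5c1 human HepG2 liver cells with stably integrated DRE-driven firefly reporter; series mostly up to about 70 µM; nearly all actives have a fitted effect of over 15% in size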
Sequence of Aryl hydrocarbon receptor (Homo sapiens) (P35869 whole entry, looked up): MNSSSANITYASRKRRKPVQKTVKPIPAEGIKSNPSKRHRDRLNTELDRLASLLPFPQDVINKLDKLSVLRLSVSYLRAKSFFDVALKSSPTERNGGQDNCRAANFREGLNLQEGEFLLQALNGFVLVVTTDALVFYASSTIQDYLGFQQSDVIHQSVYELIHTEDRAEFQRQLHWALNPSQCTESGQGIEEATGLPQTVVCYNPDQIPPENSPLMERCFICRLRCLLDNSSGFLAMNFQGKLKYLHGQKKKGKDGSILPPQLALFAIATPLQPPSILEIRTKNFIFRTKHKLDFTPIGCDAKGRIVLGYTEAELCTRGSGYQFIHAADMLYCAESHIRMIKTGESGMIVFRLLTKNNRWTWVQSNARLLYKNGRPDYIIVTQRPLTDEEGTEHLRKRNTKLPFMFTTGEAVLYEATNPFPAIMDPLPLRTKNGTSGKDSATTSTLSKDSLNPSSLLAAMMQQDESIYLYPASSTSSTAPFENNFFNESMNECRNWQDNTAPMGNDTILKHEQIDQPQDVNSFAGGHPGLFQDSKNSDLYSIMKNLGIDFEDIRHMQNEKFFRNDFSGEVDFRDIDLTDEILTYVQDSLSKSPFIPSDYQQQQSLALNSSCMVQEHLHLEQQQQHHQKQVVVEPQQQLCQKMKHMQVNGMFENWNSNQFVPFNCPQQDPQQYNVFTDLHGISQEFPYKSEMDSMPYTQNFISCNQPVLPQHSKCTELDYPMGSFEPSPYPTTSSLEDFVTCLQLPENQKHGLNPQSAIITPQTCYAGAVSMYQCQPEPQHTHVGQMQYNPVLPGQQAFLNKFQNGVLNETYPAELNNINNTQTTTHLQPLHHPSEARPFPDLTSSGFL
Procedure, shortened: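 Steps: seed HepG2-AhR-luc cells; allow 5 h at 37C; pin-transfer test compound or vehicle; incubate 24 h at 37C; add viability dye (30 min, 37C) and read fluorescence; add luciferase substrate (30 min, RT) and read luminescence.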

[29] = qHTS assay to identify small molecule that activate the aryl hydrocarbon receptor (AhR) signaling pathway - cell viability counter screen (AID 743086)
Procedure, shortened: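 HepG2-AhR-luc (HG2L7.5c1) cells, 4000/well, were preincubated 5 h at 37C, exposed to compound in qHTS format for 24 hr at 37C, then given CellTiter-Fluor for 30 min; viability was read as fluorescence in the reporter wells.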

[30] = target: Peroxisome proliferator-activated receptor gamma (Homo sapiens) (UniProt P37231); test: qHTS assay to identify small molecule agonists of the peroxisome proliferator-activated receptor gamma (PPARg) signaling pathway (AID 743094; active = well fitted activation curve with a large enough effect in the signal ratio in the repeat runs, not every such curve was filed as active; inconclusive = weak or mixed curves, or effect the other way; inactive = no such curve, though single readings can be large or run the other way; the % refers to the signal ratio)
Sequence of Peroxisome proliferator-activated receptor gamma (Homo sapiens) (P37231 whole entry, looked up): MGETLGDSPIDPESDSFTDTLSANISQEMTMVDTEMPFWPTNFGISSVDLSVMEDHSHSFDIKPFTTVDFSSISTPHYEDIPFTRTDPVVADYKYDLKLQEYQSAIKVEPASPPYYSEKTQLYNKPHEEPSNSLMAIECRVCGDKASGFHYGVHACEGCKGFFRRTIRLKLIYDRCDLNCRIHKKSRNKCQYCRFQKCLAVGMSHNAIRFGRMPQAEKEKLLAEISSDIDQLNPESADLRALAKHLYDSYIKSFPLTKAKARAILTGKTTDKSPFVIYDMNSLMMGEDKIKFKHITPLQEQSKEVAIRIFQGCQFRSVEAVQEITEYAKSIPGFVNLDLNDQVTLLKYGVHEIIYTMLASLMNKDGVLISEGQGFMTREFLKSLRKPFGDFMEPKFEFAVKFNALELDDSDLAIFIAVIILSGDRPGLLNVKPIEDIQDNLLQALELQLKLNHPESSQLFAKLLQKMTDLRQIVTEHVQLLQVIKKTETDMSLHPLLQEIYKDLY
Procedure, shortened: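 Agonist activity was taken from a beta-lactamase reporter (FRET substrate, 1 h at room temperature) in HEK293H cells carrying a PPARg UAS-bla construct. Compounds in DMSO were incubated 17 h at 37C after a 5 h cell pre-incubation.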

[31] = target: Acetylcholinesterase (Homo sapiens) (UniProt P22303); test: Acetylcholinesterase (AChE) small molecule antagonists: enzyme-based qHTS assay with human liver microsomes (AID 1347399; calls by dose curve; note: nearly all actives have a fitted effect of over 60% in size); conditions: Potency: qHTS inhibition; outcome: qHTS inhibition
Sequence of Acetylcholinesterase (Homo sapiens) (P22303 whole entry, looked up): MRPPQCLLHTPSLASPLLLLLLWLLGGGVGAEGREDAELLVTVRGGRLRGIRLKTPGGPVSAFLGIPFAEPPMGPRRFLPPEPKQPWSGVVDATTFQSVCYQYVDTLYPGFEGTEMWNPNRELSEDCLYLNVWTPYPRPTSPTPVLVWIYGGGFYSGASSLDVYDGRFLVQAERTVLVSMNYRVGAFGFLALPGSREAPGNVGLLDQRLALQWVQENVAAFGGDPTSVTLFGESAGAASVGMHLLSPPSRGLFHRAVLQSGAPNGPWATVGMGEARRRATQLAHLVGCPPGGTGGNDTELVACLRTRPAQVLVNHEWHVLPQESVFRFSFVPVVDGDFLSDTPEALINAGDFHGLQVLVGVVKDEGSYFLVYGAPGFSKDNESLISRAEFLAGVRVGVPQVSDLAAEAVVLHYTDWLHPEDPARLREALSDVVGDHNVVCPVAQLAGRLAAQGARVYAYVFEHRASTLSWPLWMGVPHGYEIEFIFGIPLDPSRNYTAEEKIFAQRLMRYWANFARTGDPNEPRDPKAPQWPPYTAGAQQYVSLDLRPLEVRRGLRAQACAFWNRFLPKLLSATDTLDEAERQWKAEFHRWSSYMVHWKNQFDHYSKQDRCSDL
Procedure, shortened: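 Recombinant human AChE (50 mU/mL in the enzyme mix) and human liver microsomes (0.25 mg/mL final) were preincubated with compound and NADPH (0.25 mg/mL final) for 30 min at 37 C. Acetylthiocholine/DTNB was then added; thiocholine was read colorimetrically after 10 min at room temperature.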

[32] = target: Acetylcholinesterase (Homo sapiens) (UniProt P22303); test: Acetylcholinesterase (AChE) small molecule antagonists: fluorescence cell-based qHTS assay (AID 1347398; calls by dose curve; note: nearly all actives have a fitted effect of over 50% in size; note: potency is the fitted concentration of half-maximal effect); conditions: Potency: AChE activity; outcome: AChE activity
Procedure, shortened: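 Using neuroblastoma SH-SY5Y cells as the enzyme source, test chemicals are preincubated 30 min at 37 C; AChE-driven acetylthiocholine cleavage is then quantified by thiocholine-dependent Thiolite Green fluorescence after 40 min at room temperature.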

[33] = target: Glucocorticoid receptor (Homo sapiens) (UniProt P04150); test: qHTS assay to identify small molecule agonists of the glucocorticoid receptor (GR) signaling pathway (AID 720691; active = well fitted activation curve with a large enough effect in the signal ratio in the repeat runs, not every such curve was filed as active; inconclusive = weak or mixed curves, or effect the other way; inactive = no such curve, though single readings can be large or run the other way; the % refers to the signal ratio)
Sequence of Glucocorticoid receptor (Homo sapiens) (P04150 whole entry, looked up): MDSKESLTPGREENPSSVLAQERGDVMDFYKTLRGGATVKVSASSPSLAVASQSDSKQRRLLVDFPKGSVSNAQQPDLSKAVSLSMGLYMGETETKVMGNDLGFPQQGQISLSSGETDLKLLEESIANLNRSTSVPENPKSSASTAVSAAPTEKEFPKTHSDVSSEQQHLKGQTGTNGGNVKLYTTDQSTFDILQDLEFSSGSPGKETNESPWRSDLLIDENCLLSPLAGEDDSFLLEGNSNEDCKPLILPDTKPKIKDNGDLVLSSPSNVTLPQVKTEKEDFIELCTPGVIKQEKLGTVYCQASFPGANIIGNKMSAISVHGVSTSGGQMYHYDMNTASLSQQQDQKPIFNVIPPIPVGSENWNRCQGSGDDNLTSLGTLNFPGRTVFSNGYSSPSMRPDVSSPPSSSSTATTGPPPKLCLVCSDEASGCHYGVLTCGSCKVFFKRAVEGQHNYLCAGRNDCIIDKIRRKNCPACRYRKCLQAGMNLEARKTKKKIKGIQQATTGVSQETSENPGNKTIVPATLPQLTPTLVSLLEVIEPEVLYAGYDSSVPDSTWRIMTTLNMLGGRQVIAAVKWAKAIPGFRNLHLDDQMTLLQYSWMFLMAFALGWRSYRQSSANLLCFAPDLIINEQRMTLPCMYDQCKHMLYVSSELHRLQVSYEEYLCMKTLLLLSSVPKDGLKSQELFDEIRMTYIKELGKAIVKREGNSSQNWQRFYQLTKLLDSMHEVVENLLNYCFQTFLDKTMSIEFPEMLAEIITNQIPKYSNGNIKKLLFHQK
Procedure, shortened: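 Agonist-mode qHTS in HeLa cells stably expressing a glucocorticoid-response-element beta-lactamase reporter. Fluorescence intensity read with FRET substrate (2 h, room temperature) after 18 h compound treatment at 37 C.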

[34] = target: Glucocorticoid receptor (Homo sapiens) (UniProt P04150); test: qHTS assay to identify small molecule antagonists of the glucocorticoid receptor (GR) signaling pathway (AID 720692; active = well fitted inhibition curve with a large enough effect in the signal ratio in the repeat runs, not every such curve was filed as active; inconclusive = weak or mixed curves, or effect the other way; inactive = no such curve, though single readings can be large or run the other way; the % refers to the signal ratio)
Procedure, shortened: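 Inhibition of dexamethasone-driven (5 nM final) beta-lactamase expression was measured in GRE-reporter HeLa cells over 18 h at 37C. Fluorescence was read after 2 h with the B/G FRET substrate at room temperature.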

[35] = tested on: thyroid hormone receptor (rat, GH3 cells); test: qHTS assay to identify small molecule agonists of the thyroid receptor (TR) signaling pathway (AID 743066; calls by dose curve)
[36] = target: Estrogen receptor (Homo sapiens) (UniProt P03372); test: qHTS assay to identify small molecule antagonists of the estrogen receptor alpha (ER-alpha) signaling pathway (AID 743069; active = well fitted curve in the direction sought with a large enough effect in the signal ratio in the repeat runs, not every such curve was filed as active; inconclusive = weak or mixed curves, or effect the other way; inactive = no such curve, though single readings can be large or run the other way; the % refers to the signal ratio)
Procedure, shortened: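 A 17beta-estradiol challenge was applied right after compound transfer to ER-alpha-UAS-bla HEK293 cells previously kept in charcoal-stripped serum. Plates stood 18 hr at 37C and 5% CO2; fluorescence was read following 2 hr FRET substrate loading at room temperature.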

[37] = qHTS assay to identify small molecule antagonists of the estrogen receptor alpha (ER-alpha) signaling pathway using the BG1 cell line (AID 743080; calls by dose curve;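 note: BG1 cells stimulated with 17beta-estradiol alongside compound; series mostly up to about 70 µM; nearly all actives have a fitted effect of over 25% in size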)
Procedure, shortened: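 Luciferase inhibition measured with ONE-Glo after 30 min at RT in BG1Luc4E2 cells given test compounds and 17beta-estradiol for 21.5 h at 37 C; CellTiter-Fluor viability read in the same wells beforehand.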

Measured: Potency

C#C[C@]1(OC(=O)CCCCCC)CC[C@H]2[C@@H]3CCC4=CC(=O)CC[C@@H]4[C@H]3CC[C@@]21C
active: [2] 29.8 µM | [5] 8.41 µM | [17] 21.3 µM | [18] 5.96 µM | [21] 11.9 µM | [22] 11.9 µM | [23] 19 µM | [24] 0.338 µM [inconclusive] | [25] 0.596 µM
inactive: [1] | [3] | [4] | [6] | [7] | [8] | [9] | [10] | [11] | [12] | [13] | [14] | [15] | [16] | [19] | [20] | [26] | Aromatase (Homo sapiens) | [27] | [28] | [29] | [30]

COc1cc(C(=O)NCc2ccc(OCCN(C)C)cc2)cc(OC)c1OC
inactive: [31]

COc1cccc(-c2ccc(/C=C\CN3CCCCCC3)cc2Cl)c1
inactive: [31]
active: [32] 31.6 µM

C=CC(=O)OCCN(CC)CC
inactive: [31]

CC/C=C/CCCCCCCCCCOC(C)=O
inactive: [32] | [31]

Cc1ccc2c(c1)[C@]13CCCC[C@@H]1[C@H](C2)N(C)CC3
inactive: [1] | [2] | [3] | [4] | [5] | [6] | [7] | [8] | [9] | [10] | [11] | [12] | [13] | [14] | [15] | [16] | [33] | [34] | [17] | [19] | [20] | [21] | [35] | [36] | [24] | [25] | [37] | Aromatase (Homo sapiens) | [27] | [28] | [29]

Cc1ccc(CCn2c3c(c4cc(Cl)ccc42)CN(C)CC3)cn1
active: [32] 19.5 µM
inactive: [31]
